Screen size: about 310,000 compounds; about 2,200 (0.71%) showed an effect of 50% or more. Effects have a minus sign here. Shown is part of a subset that was picked to be rich in strong results.
What follows are molecules tested against human ether-à-go-go-related gene (hERG) potassium channel (human, UniProt Q12809) (assay: primary screen, population patch clamp on CHO cells stably expressing hERG; higher = less effect of the substance).
human ether-à-go-go-related gene (hERG) potassium channel, sequence (Q12809 whole entry, looked up): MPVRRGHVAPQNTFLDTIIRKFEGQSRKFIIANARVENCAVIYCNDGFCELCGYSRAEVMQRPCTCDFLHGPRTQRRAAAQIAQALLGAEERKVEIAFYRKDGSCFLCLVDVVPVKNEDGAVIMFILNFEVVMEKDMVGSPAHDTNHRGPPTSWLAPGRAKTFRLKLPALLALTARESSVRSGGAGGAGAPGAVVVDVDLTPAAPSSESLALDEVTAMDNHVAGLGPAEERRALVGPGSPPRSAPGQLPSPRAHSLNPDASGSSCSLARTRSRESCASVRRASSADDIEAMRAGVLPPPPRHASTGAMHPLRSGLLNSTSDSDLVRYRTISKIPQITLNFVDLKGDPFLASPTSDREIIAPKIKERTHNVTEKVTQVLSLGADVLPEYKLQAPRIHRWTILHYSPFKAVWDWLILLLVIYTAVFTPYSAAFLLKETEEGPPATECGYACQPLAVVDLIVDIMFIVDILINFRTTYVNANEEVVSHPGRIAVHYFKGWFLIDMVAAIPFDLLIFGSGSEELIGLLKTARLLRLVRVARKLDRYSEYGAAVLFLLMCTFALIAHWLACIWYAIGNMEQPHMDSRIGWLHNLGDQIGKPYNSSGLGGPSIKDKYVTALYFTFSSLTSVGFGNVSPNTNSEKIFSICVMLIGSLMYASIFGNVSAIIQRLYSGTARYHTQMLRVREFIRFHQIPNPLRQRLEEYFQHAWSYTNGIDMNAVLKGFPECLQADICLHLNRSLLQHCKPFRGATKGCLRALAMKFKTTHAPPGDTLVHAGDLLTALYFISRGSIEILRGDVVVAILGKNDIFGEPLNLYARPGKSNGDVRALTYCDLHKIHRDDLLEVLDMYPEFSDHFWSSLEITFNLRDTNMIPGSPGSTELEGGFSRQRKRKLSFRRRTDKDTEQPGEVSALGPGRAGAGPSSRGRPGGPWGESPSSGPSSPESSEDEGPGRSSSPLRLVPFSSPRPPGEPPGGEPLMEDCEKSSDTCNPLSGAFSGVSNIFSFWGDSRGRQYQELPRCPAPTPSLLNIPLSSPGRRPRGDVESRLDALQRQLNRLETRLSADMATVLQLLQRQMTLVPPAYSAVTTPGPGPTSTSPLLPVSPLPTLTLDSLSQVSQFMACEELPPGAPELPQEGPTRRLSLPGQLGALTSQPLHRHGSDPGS

Row | SMILES | hERG current change (%, negative = inhibition) at 1uM [%]
1 | O=C(NNc1ccccc1F)c1ccccc1 | 2.87
2 | CNc1nnc(SCC(=O)N2c3ccccc3NC(=O)CC2C)s1 (stereo not drawn) | 6.91
3 | CCCCN(C)C(=O)c1cc2c(s1)-c1ccccc1S(=O)(=O)C2 | -6.69
4 | Cc1cc(NC(=O)CSc2nc3c(c(=O)n2-c2ccccc2)SC(C)C3)no1 (stereo not drawn) | -8.78
5 | C/C(CC(=O)NCc1ccco1)=N\NC(=O)C(c1ccccc1)c1ccccc1 | 6.69
6 | O=C(CSc1ccc2nnc(-c3ccccc3)n2n1)NCc1ccc2c(c1)OCO2 | -71
7 | CC(=O)c1ccc(C(=O)N2CCCC(N3CCN(c4ccc(F)cc4)CC3)C2)s1 (stereo not drawn) | -51.3
8 | O=C(O)c1ccccc1C(=O)Nc1ccc(Br)c(C(F)(F)F)c1 | 2.61
9 | CCOc1ccc(C2=CSC3=NCCN23)cc1Cl | 10.2
10 | CCCCNC(=O)N1CCOCCOCCN(C(=O)NCCCC)CCOCCOCC1 | 7.75
11 | Cc1cccc(C)c1NC(=O)CCCSc1nnc(N)s1 | 8.09
12 | COc1ccc(CCn2c(=N)c(C(=O)NCCN3CCOCC3)cc3c(=O)n4ccccc4nc32)cc1OC | 10.4
13 | COc1ccc(-c2c[n+]3c4n2CCCCC4=C(c2ccccc2)C3)cc1.[Br-] | -74.7
14 | Cc1nnc(NC(=O)CSc2nnc(CC(=O)Nc3ccccc3C)n2C)s1 | 17.4
15 | COc1cc2c(cc1OC)C1(Nc3c-2c(Cc2ccccc2)nn3-c2ccccc2)C(=O)Nc2ccccc21 (stereo not drawn) | 12.4
16 | COc1ccc(N2C(=O)CC(NCCNc3ccc([N+](=O)[O-])cn3)C2=O)cc1 (stereo not drawn) | -13.7
17 | COc1cc(NC(=O)c2ccc(F)cc2)c(OC)cc1NC(=O)CN1CCOCC1 | 3.57
18 | CC(CCN1CCC(n2nccc2NC(=O)c2ccccc2Cl)CC1)c1ccccc1 (stereo not drawn) | -85.1
19 | CN(C)CCCOC(=O)c1cc2ccccc2o1.Cl | 13

Row | SMILES | hERG current change (%, negative = inhibition) at 1uM [%]
20 | CCOc1ccc(CN2CCN(Cc3cnc(N4CCOCC4)s3)CC2CCO)cc1 (stereo not drawn) | -19.2
21 | CC1(c2nnc(Cc3ccccc3)o2)CC(c2ccccc2[N+](=O)[O-])=NO1 (stereo not drawn) | 0.886
22 | Cc1ccc(C(=O)N/C(=C\c2ccco2)C(=O)NCCN2CCOCC2)cc1 | 5.85
23 | COC(=O)c1nnn(-c2nonc2N)c1COc1ccc(C=O)cc1OC | -1.8
24 | COC(C[C@@H]1O[C@@H]1[C@H](O)COCc1ccccc1)OC | 10.5
25 | Cl.O=C(COc1ccc(Br)cc1CNCCc1ccccc1)NCc1ccccc1 | -11.5
26 | COc1cc2c(cc1OC)C(=S)NC(C)(C)C2 | 14.8
27 | CC(O)C[NH+]=c1cc(-c2ccccc2)oc2ccc(Cl)cc12.F[B-](F)(F)F (stereo not drawn) | -57
28 | O=c1[nH]c(CN2CCN(S(=O)(=O)/C=C/c3ccccc3)CC2)nc2ccccc12 | -18.2
29 | Cc1ccc(S(=O)(=O)NCCC(=O)NNC(=O)c2ccccc2O)cc1C | -9.68
30 | COc1ccc(N2C(=O)CC(N3CCN(C4CCc5ccccc5C4)CC3)C2=O)cc1 (stereo not drawn) | -37.7
31 | O=C(N/N=C/c1cn(-c2ccccc2)nc1-c1cccnc1)c1cccnc1 | -26.3
32 | Cc1ccc(CN2CCCC(C(=O)c3ccc4c(c3)OCO4)C2)cc1C (stereo not drawn) | -27.1
33 | Cl.c1ccc(CNc2c3c(nc4ccccc24)CCC3)cc1 | -75.8
34 | Cl.O=C(CCN1CCN(c2ccccc2F)CC1)c1ccc(Br)cc1 | -40
35 | CCCN1CCN(CCCNC(=O)C2CCN(c3nnc(-n4c(C)ccc4C)s3)CC2)CC1 | 13.1
36 | C=CCN(CC=C)C(=O)C1CCN(S(=O)(=O)c2ccc(-n3cnnn3)cc2)CC1 | -13.1
37 | COc1ccc(Cn2c(=N)c(C(=O)NC3CCCCC3)cc3c(=O)n4ccccc4nc32)cc1 | -5.89
38 | CCOc1ccc(C(=O)CCC(=O)N(CC)CC(=O)NCc2ccc(Cl)cc2)cc1 | -8.36

Row | SMILES | hERG current change (%, negative = inhibition) at 1uM [%]
39 | CCN(CC)S(=O)(=O)c1ccc2c(c1)N(CC(=O)Nc1ccc(NC(C)=O)cc1)C(=O)CO2 | 10.6
40 | Clc1ccc(-c2c[n+]3c(n2-c2ccccc2)SCC3)cc1.[Cl-] | 3.68
41 | CCOC(=O)N1CCC(N2C(=O)c3ccccc3C2Nc2ccccc2)CC1 (stereo not drawn) | 6.14
42 | CCCCn1c(N)c(N(CC)C(=O)c2ccc(C#N)cc2)c(=O)[nH]c1=O | 14.4
43 | CCCn1c(N2CCN(C(=O)/C=C/C(=O)O)CC2)nc2ccccc21 | 14.7
44 | CCOCCCNC(=O)c1cn(C)c(=O)c2cc(OC)c(OC)cc12 | 9.51
45 | CCOC(=O)C1(CCOc2ccccc2)CCN(Cc2cc(OC)c(O)c(OC)c2)CC1 | -66.6
46 | Cc1cccc(C(=O)NC2CC3CCCC(C2)N3S(=O)(=O)c2ccccc2)c1 (stereo not drawn) | -63.4
47 | COc1ccc(CNC(=O)c2cc3c(=O)n4cccc(C)c4nc3n(CC3CCCO3)c2=N)cc1 (stereo not drawn) | -83.8
48 | CCn1nccc1C(=O)Nc1nc2ccccc2n1CCN1CCCCC1 | -11.2
49 | O=C(NCc1cccnc1)/C(=C/c1ccc(Cl)cc1)NC(=O)c1ccccc1 | -60.8
50 | O=C(NC1CC1)c1ccc(F)cc1Cl | 14.2
51 | CCCOc1ccc(C2C(C(=O)c3ccc(C)o3)=C(O)C(=O)N2Cc2ccco2)cc1OCC (stereo not drawn) | 14.9
52 | Cc1c(S(=O)(=O)N2CCN(c3cccc(Cl)c3)CC2)c(=O)n(C)c(=O)n1C | 5.16
53 | COc1ccc(CCNC(=O)c2cc3c(=O)n4ccccc4nc3n(CC3CCCO3)c2=N)cc1OC (stereo not drawn) | -90.3
54 | Cc1c(C(=O)NCc2ccc3c(c2)OCO3)oc2ccc(S(=O)(=O)N3CCCC3)cc12 | 19.4
55 | CCCCCCCOC(=O)c1nc(Cl)c(Cl)c(N)c1Cl | 0.504
56 | COc1ccc[nH]c1=O | 1.28
57 | Cc1ccc(NC(=O)CN(C)C(=O)Cn2c(=O)oc3ccccc32)cc1 | 7.84
